# An excerpt weighted towards active compounds, which were near 3.2% of everything screened.
# Pemphigus Ab inh – inhibitors of pemphigus antibody binding to DSG3, primary screen, biochemical, bead-based, flow cytometry, scFv-GFP. binding (percent of control), % at 10 µM. actives 0.48% (n = 310,000). AID 588358, 2011. Desmoglein-3 (Homo sapiens), P32926. DSG3-coupled beads, scFv-anti-DSG3-GFP binding; hits give low values;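 active = binding more than 3 SD below its plate's average and above zero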;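 also: hits lower antibody fragment binding to DSG3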
# bovine MsrA act – bovine MsrA enzyme activators, primary screen, biochemical, absorbance, HTS; Methionine sulfoxide reductase A (Bos taurus); purified bovine MsrA, absorbance read-out; activation, % at 10.6 µM; actives 0.3% (n = 360,000); in the data active = activation above about 7.5%;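 also: 0% = vehicle and 100% = reference activator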
# NadD inh – inhibitors of S. aureus NadD, primary screen, biochemical, colorimetric, uHTS; inhibition, % at 20 µM; actives 0.78% (n = 360,000); AID 602399, 2012; purified NadD enzyme, colorimetric absorbance read-out; Nicotinate-nucleotide adenylyltransferase NadD (Staphylococcus aureus N315); in the data active = inhibition above about 26%
# MsrA inh – bovine MsrA enzyme inhibitors, primary screen, biochemical, absorbance, HTS; actives 0.75% (n = 360,000); Methionine sulfoxide reductase A (Bos taurus); purified bovine MsrA, absorbance read-out; AID 651718, 2012; inhibition, % at 15.5 µM; in the data active = inhibition above about 4.5%;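 also: 0% = vehicle wells with enzyme and 100% = reference inhibitor wells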
# rCAG binder-1 – binders of r(CAG) RNA repeats, primary screen, biochemical, fluorescence | AID 651821, 2012 | r(CAG) RNA repeat, TO-PRO-1 dye displacement fluorescence | actives 1.3% (n = 370,000) | inhibition, % at 3 µM;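 active = inhibition above the plate cutoff, the mean of all test compounds on that plate plus 3 SD, cut at about 35% in these data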;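 also: 0% = DMSO alone and 100% = 100 µM mitoxantrone as full dye displacement; higher means more dye released from RNA so lower well fluorescence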
# DAGLB inhibitor – DAGLB lipase inhibitors, primary screen, biochemical, fluorescence, HTS | actives 0.059% (n = 340,000) | inhibition, % at 5.17 µM | HEK293T DAGLB membrane lysate, EnzChek fluorogenic substrate | Diacylglycerol lipase-beta (Homo sapiens), Q8NCG7; in the data active = inhibition above about 34%;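 also: 0% = enzyme with vehicle and 100% = wells lacking enzyme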
# rCAG binder conf – small molecules binding CAG repeat RNA – biochemical, fluorescence, confirmation; shares compounds with rCAG binder-1; r(CAG) RNA repeat, TO-PRO-1 dye displacement fluorescence; inhibition, % at 3 µM; actives 70% (n = 4,300); AID 652065, 2013;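 active = inhibition above a per-plate cutoff, the mean inhibition of sample wells plus 3 SD, cut at about 35% in these data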;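 also: loss of TO-PRO-1 fluorescence as compound displaces dye from 1x1 AA loop RNA; 0% = DMSO only wells and 100% = 100 µM mitoxantrone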
# dCAG dye counter – displacement of TO-PRO-1 from CAG DNA duplex, counter-screen for rCAG RNA repeat binder project, biochemical, fluorescence, TO-PRO-1 dye, d(CAG) DNA oligo; shares compounds with rCAG binder-1; d(CAG) DNA oligo TO-PRO-1 dye displacement; inhibition, % at 3 µM; actives 94% (n = 4,300); AID 652068, 2013;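 active = inhibition above its plate's cutoff, the mean test-well inhibition plus 3 SD, cut at about 4.8% in these data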;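 also: 0% = DNA dye mix with DMSO and 100% = 100 µM mitoxantrone; hits displace the dye from DNA and so lower well fluorescence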
# dCAG dye DR – inhibitors of DNA CAG/GTC TO-PRO-1 complex, dose response, counter-screen for rCAG RNA repeat binder project, biochemical, fluorescence, TO-PRO-1 dye; shares compounds with rCAG binder-1; DNA CAG/GTC duplex TO-PRO-1 dye displacement fluorescence; IC50, µM; actives 20% (n = 250); in the data active = IC50 below about 10 µM
# dCAG DNA bind – TO-PRO-1 dye complex inhibitors on d(CAG) DNA, dose response, counter-screen, biochemical, fluorescence, late stage | shares compounds with rCAG binder-1 | d(CAG) DNA duplex TO-PRO-1 dye displacement | IC50, µM | actives 80% (n = 30)
# rCAG binder-2 – molecules binding r(CAG) RNA repeats, late stage dose response, late-stage follow-up, biochemical, fluorescence, dose response, powder samples | AID 720651, 2013 | actives 100% (n = 30) | r(CAG) RNA TO-PRO-1 dye displacement | shares compounds with rCAG binder-1 | IC50, µM
# * marks the source's active call; other numbers are inactive results; / = no result shown. Unless noted, no rule for the calls is given here.
SMILES,Pemphigus Ab inh,bovine MsrA act,NadD inh,MsrA inh,rCAG binder-1,DAGLB inhibitor,rCAG binder conf,dCAG dye counter,others
O=C(NCCN1CCC2(CC1)C(=O)NCN2c1ccccc1)c1cccc(F)c1,/,/,/,-1,2,/,/,/,
O=C(N/N=C/c1c(O)n(Cc2ccco2)c(=O)[nH]c1=O)c1ccccc1O,93,-2,-3,3,58*,4,66*,27*,
Cc1cc(C)cc(N2C(=O)NC(=O)/C(=C\C=C\c3ccco3)C2=O)c1,94,3,6,-1,39*,5,15,7.7*,
COc1ccc(OC)c(N2C(=O)NC(=O)/C(=C\c3ccc([N+](=O)[O-])s3)C2=O)c1,99,-1,14,1,92*,11,74*,34*,
COP(=S)(OC)Oc1ccc(Sc2ccc(OP(=S)(OC)OC)cc2)cc1,103,-3,22,-1,39*,0,19,7.6*,
O=C(N/N=C/c1c(O)n(C2CCCCC2)c(=S)[nH]c1=O)c1ccccc1O,99,-2,8,2,45*,15,90*,67*,
COc1ccc(N2C(=O)/C(=C/c3ccc(OC)c(OC)c3)C(=O)NC2=S)cc1,97,-1,6,2,22,2,/,/,
O=[N+]([O-])c1cccc(C2N3CCCN23)c1 (stereo unspecified),84,-1,-2,-1,-2,0,/,/,
CCN(CC)c1ccc(/C=C2\C(=O)NC(=O)N(Cc3ccco3)C2=O)cc1,165,-6,12,4,24,4,/,/,
Cc1cccc(N2C(=O)/C(=C/c3ccc(N4CCN(C)CC4)o3)C(=O)NC2=S)c1C,151,-13,6,2,49*,-3,55*,26*,
O=C(NCCN1CCC2(CC1)C(=O)NCN2c1ccccc1)c1ccc(F)c(F)c1,/,/,/,1,-3,/,/,/,
Nc1ccc(Sc2ccc(N)cc2)cc1,111,-3,3,0,4,5,/,/,
CN1CCCCC1Cc1ccccc1 (stereo unspecified),/,-2,8,/,/,/,/,/,
CCN1C[C@]2(COC)CC[C@H](OC)[C@@]34C1[C@]1(OCO[C@@]15C[C@H](OC)[C@H]1C[C@@H]3[C@@H]5[C@H]1OC)[C@@H](O)[C@H]24,107,0,1,3,-3,3,/,/,
O=C(N/N=C/C1C(=O)NC(=S)N(c2ccccc2)C1=O)c1cc(Br)c(O)c(Br)c1 (stereo unspecified),95,-8,1,4,28,9,/,/,
O=C1NC(=O)N(Cc2ccc(F)cc2)C(=O)/C1=C\C=C\c1ccco1,97,-4,13,-1,52*,13,18,7.6*,
CC/C(=N\NC(=O)c1ccccc1O)c1c(O)n(C2CCCCC2)c(=O)[nH]c1=O,87,-2,5,2,59*,15,72*,29*,dCAG dye DR=2.8*;dCAG DNA bind=2.4*;rCAG binder-2=0.99*
O=C(O)Cn1cc(/C=C2\C(=O)NC(=O)N(Cc3ccco3)C2=O)c2ccccc21,94,-5,6,1,45*,1,62*,23*,

# Assay outcomes (PubChem BioAssay)
